Active and inactive are the calls of the source. Rule for the calls: active = hit-call score of the fitted dose curve at least 0.9, where 1 is the maximum; inactive = score below 0.9.
Legend:
[1] = ATG_CRE_CIS: Attagene CIS-FACTORIAL HepG2 Assay for human cAMP Responsive Element (CRE) binding protein 3 (AID 2282926); conditions: HepG2 CRE cis-reporter, Attagene multiplexed mRNA; actives raise or lower the signal
Procedure, shortened: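 Endogenous transcription factor activity read via CRE-regulated reporter transcripts in transfected HepG2 cells. After 24 h exposure, RNA was reverse-transcribed, amplified, fluorescently labelled and sized by capillary electrophoresis; gain or loss fitted against DMSO.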

[2] = target: CCAAT/enhancer-binding protein beta (Homo sapiens) (UniProt P17676); assay: ATG_C_EBP_CIS: Attagene CIS-FACTORIAL HepG2 Assay for human CCAAT/Enhancer Binding Protein (C/EBP) beta (AID 2282927); conditions: HepG2 Attagene cis-factorial transcription factor reporter; actives raise or lower the signal
Procedure, shortened: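 HepG2, transient MRTU transfection, 24 h treatment. RT-PCR plus CE fluorescence; DMSO negative control, bidirectional fit.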

[3] = ATG_CMV_CIS: Attagene CIS-FACTORIAL HepG2 Assay for human CMV (Internal Marker) (AID 2282928); conditions: HepG2 CMV promoter reporter, transcription factor profiling; actives raise or lower the signal;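 note: endpoint acts as a background internal control marker rather than a target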
Procedure, shortened: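 Readout: fluorescent reporter cDNA fragments separated by capillary electrophoresis after RT-PCR and HpaI cut. Cells: HepG2 carrying transfected cis-promoter reporter constructs, dosed 24 h. Endpoint serves as background internal-marker control, fit bidirectionally versus DMSO.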

[4] = ATG_DR4_LXR_CIS: Attagene CIS-FACTORIAL HepG2 Assay for human Liver X Receptor (LXR), DR4 submotif (AID 2282929); conditions: HepG2 Attagene DR4 cis-reporter, mRNA transcription; actives raise or lower the signal
Procedure, shortened: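 Endogenous factor activity at a DR4 cis-element is read as reporter mRNA in transiently transfected HepG2 cells. Exposure lasts 24 h; transcripts are amplified, fluorescently labelled and sized by capillary electrophoresis, with DMSO as baseline.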

[5] = ATG_AP_2_CIS: Attagene CIS-FACTORIAL HepG2 Assay for human Activator Protein 2 (AP-2) (AID 2282932); conditions: HepG2 AP-2 cis-reporter, Attagene transcription factor profiling; actives raise or lower the signal
Procedure, shortened: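 Liver-derived HepG2 line, cis-reporter system measuring endogenous factors; 24 h dosing; reporter mRNA detected by fluorescent RT-PCR and capillary electrophoresis.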

[6] = ATG_E_Box_CIS: Attagene CIS-FACTORIAL HepG2 Assay for human Enhancer Box (E-box) (AID 2282936); conditions: HepG2 E-box cis-reporter transcription, actives raise or lower the signal
Procedure, shortened: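 In this cell-based setup, HepG2 cells bearing transfected promoter-driven reporter units were exposed to chemicals for 24 h; reporter transcripts were amplified, 6-FAM-labelled, cut with HpaI and sized by capillary electrophoresis.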

[7] = ATG_EGR_CIS: Attagene CIS-FACTORIAL HepG2 Assay for human Early Growth Response 1 (EGR1) (AID 2282938); conditions: HepG2 Attagene CIS-FACTORIAL EGR reporter mRNA; actives raise or lower the signal
Procedure, shortened: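 HepG2, transient MRTU transfection (cis promoters), 24 h compound. RNA → RT (oligo-dT) → PCR → 6-FAM labelling → HpaI cut → CE fluorescence. Bidirectional fit, DMSO baseline.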

[8] = ATG_M_19_CIS: Attagene CIS-FACTORIAL HepG2 Assay for M19 Transcription Factor (Internal Marker) (AID 2282939); conditions: HepG2 Attagene CIS-FACTORIAL M19 internal marker reporter; actives raise or lower the signal
Procedure, shortened: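 Signals come from fluorescence of labelled reporter-specific PCR fragments resolved by capillary electrophoresis, following 24 h treatment of HepG2 cells transfected with cis-promoter reporter units; activity was fitted in both directions relative to DMSO.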

[9] = ATG_Ets_CIS: Attagene CIS-FACTORIAL HepG2 Assay for human Erythroblast Transformation Specific (ETS) (AID 2282941); conditions: HepG2 ETS cis-reporter transcription, actives raise or lower the signal
Procedure, shortened: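 RT-PCR/capillary electrophoresis fluorescence read-out of reporter mRNA; HepG2 transient multi-reporter transfection; 24 h compound exposure; gain or loss of signal fitted bidirectionally relative to DMSO.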

[10] = target: Hepatocyte nuclear factor 3-beta (Homo sapiens) (UniProt Q9Y261); assay: ATG_FoxA2_CIS: Attagene CIS-FACTORIAL HepG2 Assay for human Forkhead box A2 (FOXA2) (AID 2282942); conditions: HepG2 cis-reporter transcription factor activity, 24 h; actives raise or lower the signal
Procedure, shortened: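 Cells: HepG2, transient multiplex reporter transfection. Exposure 24 h. Detection: reporter-specific RT-PCR, fluorescent labelling, restriction digest, capillary electrophoresis. Analysis: bidirectional curve fit, DMSO as negative control.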

[11] = ATG_FoxO_CIS: Attagene CIS-FACTORIAL HepG2 Assay for human Forkhead box O (FoxO) (AID 2282943); conditions: HepG2 Attagene cis-reporter, FoxO element, mRNA; actives raise or lower the signal
Procedure, shortened: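 Transfected HepG2 reporter cells exposed to test chemical for 24 h; reporter RNA measured by reverse transcription, PCR and fluorescent capillary electrophoresis; curves fitted for increases and decreases against DMSO.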

[12] = ATG_GATA_CIS: Attagene CIS-FACTORIAL HepG2 Assay for human GATA Binding Protein (AID 2282944); conditions: HepG2 GATA cis-element reporter, Attagene multiplex mRNA; actives raise or lower the signal
Procedure, shortened: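 After transfecting HepG2 cells with multiple cis-regulated reporter units, chemicals are dosed for 24 h; isolated RNA undergoes RT-PCR and fluorescent labeling before capillary electrophoresis, with activity expressed against DMSO.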

[13] = ATG_M_32_CIS: Attagene CIS-FACTORIAL HepG2 Assay for M32 Transcription Factor (Internal Marker) (AID 2282949); conditions: HepG2 Attagene cis-factorial M32 reporter, mRNA; actives raise or lower the signal;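 note: background control marker of the multiplexed CIS panel rather than a real target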
Procedure, shortened: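 HepG2 transfectants (cis-regulated reporter transcription units) dosed 24 h. Reporter mRNA by RT-PCR plus CE, analysed as gain or loss relative to DMSO.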

[14] = ATG_M_06_CIS: Attagene CIS-FACTORIAL HepG2 Assay for M06 Transcription Factor (Internal Marker) (AID 2282950); conditions: HepG2 Attagene CIS-FACTORIAL M06 internal marker reporter; actives raise or lower the signal
Procedure, shortened: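 HepG2 liver cells, 24 h exposure. Reporter transcripts from transfected cis-element constructs quantified by RT-PCR/capillary electrophoresis fluorescence. Bidirectional curve fit against DMSO.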

[15] = ATG_PXRE_CIS: Attagene CIS-FACTORIAL HepG2 Assay for human Pregnane X Receptor Element (PXRE) (AID 2282957); conditions: HepG2 Attagene CIS-FACTORIAL PXRE reporter, mRNA; actives raise or lower the signal
Procedure, shortened: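 Reporter transcripts under endogenous PXR-responsive cis-regulation quantified from total RNA of transfected HepG2 cells 24 h post-dosing, via RT-PCR with fluorescent primer extension and capillary electrophoresis. Gain or loss of signal fitted against DMSO baseline.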

[16] = ATG_Sox_CIS: Attagene CIS-FACTORIAL HepG2 Assay for human SRY-box transcription factor (SOX) (AID 2282960); conditions: HepG2 Attagene cis-factorial SOX reporter, mRNA; actives raise or lower the signal
Procedure, shortened: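 Cells were transfected with reporter constructs under cis-regulatory promoters, then exposed to chemicals for 24 h. Reporter transcripts were quantified by fluorescence after RT-PCR and capillary electrophoresis; activity was fitted in both directions against DMSO.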

[17] = target: Transcription factor Sp1 (Homo sapiens) (UniProt P08047); assay: ATG_Sp1_CIS: Attagene CIS-FACTORIAL HepG2 Assay for human Specificity Protein 1 (Sp1) (AID 2282961); conditions: HepG2 Sp1 cis-reporter transcription, actives raise or lower the signal
Procedure, shortened: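 Measures mRNA induction of an Sp1-linked reporter in HepG2 cells 24 h post-dosing. Multiplexed reporters read by RT-PCR and capillary electrophoresis; DMSO serves as negative control and baseline.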

[18] = ATG_SREBP_CIS: Attagene CIS-FACTORIAL HepG2 Assay for human Sterol Regulatory Element Binding (SREBP) (AID 2282962); conditions: HepG2 Attagene cis-factorial SREBP reporter, mRNA; actives raise or lower the signal
Procedure, shortened: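 Readout: fluorescent reporter-transcript peaks resolved by capillary electrophoresis after RT-PCR. Cells were human HepG2 carrying transfected cis-promoter reporter constructs, dosed for 24 h. Gain or loss of signal was fitted against DMSO controls.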

[19] = target: Signal transducer and activator of transcription 3 (Homo sapiens) (UniProt P40763); assay: ATG_STAT3_CIS: Attagene CIS-FACTORIAL HepG2 Assay for human Signal Transducer and Activator of Transcription 3 (STAT3) (AID 2282963); conditions: HepG2, Attagene cis-factorial STAT3 reporter transcription; actives raise or lower the signal
Procedure, shortened: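 Fluorescence intensity of 6-FAM-labelled reporter fragments, separated by capillary electrophoresis after RT-PCR, gave the signal. Cells were HepG2 transfected with cis-element reporter units and treated 24 h; fitting was bidirectional relative to DMSO.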

[20] = ATG_TA_CIS: Attagene CIS-FACTORIAL HepG2 Assay for human TA Basal Promoter (AID 2282964); conditions: HepG2 Attagene CIS-factorial TA basal promoter reporter; actives raise or lower the signal
Procedure, shortened: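 Fluorescence from labelled RT-PCR reporter fragments, separated by capillary electrophoresis, gives the signal. Cells: HepG2 transiently carrying multiple reporter units, 24 h chemical dosing. Gain or loss relative to DMSO.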

Measured: AC50

Chain of Signal transducer and activator of transcription 3 (Homo sapiens) (P40763 whole entry, looked up, the tested form may be a part): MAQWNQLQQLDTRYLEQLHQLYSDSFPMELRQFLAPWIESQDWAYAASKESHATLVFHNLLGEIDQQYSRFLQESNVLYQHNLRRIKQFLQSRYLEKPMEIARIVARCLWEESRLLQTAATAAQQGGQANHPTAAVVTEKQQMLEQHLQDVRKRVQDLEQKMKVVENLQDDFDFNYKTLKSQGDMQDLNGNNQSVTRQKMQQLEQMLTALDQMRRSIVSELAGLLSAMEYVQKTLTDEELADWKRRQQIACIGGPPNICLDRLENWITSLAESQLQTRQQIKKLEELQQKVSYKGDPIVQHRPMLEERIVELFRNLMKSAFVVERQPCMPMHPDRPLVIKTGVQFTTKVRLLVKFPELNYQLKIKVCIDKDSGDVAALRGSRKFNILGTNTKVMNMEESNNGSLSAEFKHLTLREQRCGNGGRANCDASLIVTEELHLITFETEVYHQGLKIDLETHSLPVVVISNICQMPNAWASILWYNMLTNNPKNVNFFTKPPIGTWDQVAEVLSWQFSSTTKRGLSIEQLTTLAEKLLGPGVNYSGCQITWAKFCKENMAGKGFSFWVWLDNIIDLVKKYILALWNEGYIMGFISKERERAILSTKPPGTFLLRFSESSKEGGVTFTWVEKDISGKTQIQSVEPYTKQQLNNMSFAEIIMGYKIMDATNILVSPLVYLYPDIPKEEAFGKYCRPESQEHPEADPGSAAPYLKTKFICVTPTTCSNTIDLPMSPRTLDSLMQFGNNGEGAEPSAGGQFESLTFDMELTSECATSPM
Chain of Transcription factor Sp1 (Homo sapiens) (P08047 whole entry, looked up): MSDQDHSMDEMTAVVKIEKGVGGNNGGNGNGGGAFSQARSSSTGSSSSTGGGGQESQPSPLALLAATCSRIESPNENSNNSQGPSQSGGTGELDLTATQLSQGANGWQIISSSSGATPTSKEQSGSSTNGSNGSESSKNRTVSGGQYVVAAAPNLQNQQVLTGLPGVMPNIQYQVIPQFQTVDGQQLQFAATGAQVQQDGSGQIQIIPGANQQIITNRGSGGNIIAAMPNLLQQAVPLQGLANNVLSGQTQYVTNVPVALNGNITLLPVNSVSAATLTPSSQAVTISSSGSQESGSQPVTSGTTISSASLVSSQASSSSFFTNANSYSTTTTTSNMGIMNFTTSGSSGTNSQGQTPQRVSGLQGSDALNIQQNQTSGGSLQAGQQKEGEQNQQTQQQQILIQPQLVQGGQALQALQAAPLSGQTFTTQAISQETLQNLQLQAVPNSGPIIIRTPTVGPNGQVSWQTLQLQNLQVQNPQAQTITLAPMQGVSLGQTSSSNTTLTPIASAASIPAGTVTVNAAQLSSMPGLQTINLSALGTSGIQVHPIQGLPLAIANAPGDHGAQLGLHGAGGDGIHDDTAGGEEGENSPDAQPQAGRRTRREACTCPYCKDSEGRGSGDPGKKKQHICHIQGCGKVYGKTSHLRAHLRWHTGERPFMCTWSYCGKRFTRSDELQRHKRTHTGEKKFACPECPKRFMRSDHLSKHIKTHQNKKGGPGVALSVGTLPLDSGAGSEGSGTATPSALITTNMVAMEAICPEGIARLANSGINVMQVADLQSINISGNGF
Chain of CCAAT/enhancer-binding protein beta (Homo sapiens) (P17676 whole entry, looked up): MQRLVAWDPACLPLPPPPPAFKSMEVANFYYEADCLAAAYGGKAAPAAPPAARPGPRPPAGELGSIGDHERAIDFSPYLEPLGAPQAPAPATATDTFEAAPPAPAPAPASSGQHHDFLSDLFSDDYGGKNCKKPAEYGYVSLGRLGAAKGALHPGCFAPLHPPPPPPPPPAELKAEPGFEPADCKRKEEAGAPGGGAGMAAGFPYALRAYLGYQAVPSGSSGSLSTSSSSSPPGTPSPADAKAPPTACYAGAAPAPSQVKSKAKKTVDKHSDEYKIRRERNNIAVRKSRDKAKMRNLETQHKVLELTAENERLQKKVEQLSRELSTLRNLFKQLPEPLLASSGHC
Chain of Hepatocyte nuclear factor 3-beta (Homo sapiens) (Q9Y261 whole entry, looked up): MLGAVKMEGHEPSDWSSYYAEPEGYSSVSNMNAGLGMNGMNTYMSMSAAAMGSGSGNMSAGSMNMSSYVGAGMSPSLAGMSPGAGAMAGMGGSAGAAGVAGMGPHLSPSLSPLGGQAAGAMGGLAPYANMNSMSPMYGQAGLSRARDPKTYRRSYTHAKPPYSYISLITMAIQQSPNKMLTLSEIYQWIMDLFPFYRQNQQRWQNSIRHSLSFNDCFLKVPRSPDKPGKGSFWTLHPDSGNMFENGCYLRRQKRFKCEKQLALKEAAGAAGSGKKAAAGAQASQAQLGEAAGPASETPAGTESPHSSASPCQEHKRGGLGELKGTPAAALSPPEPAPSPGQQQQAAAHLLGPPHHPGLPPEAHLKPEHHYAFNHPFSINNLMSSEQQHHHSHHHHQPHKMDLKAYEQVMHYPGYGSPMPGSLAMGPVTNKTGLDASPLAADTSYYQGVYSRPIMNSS

COC(=O)c1ccccc1S(=O)(=O)NC(=O)Nc1nc(C)cc(C)n1
inactive: all assays above

C=CCN(CC=C)C(=O)C(Cl)Cl
active: [15] 43.9 µM
inactive: all other assays above

CC[N+](=O)[O-]
inactive: all assays above

CC1(C)C(=O)NC(=O)NC1=O
inactive: all assays above

Cc1ccc(C)c2ccccc12
active: [15] 33.4 µM
inactive: all other assays above

CC(=O)C=Cc1ccccc1
active: [2] 100 µM | [3] 128 µM | [5] 143 µM | [7] 146 µM | [9] 100 µM | [11] 100 µM | [15] 26 µM | [16] 164 µM
inactive: all other assays above

CC(C)(C)C(O)C(Oc1ccc(-c2ccccc2)cc1)n1cncn1 (stereo not given)
active: [2] 47.1 µM | [3] 33.4 µM | [4] 57.3 µM | [15] 1.29 µM | [18] 12.7 µM | [20] 33.4 µM
inactive: all other assays above
